# Reference: PubChem BioAssay
# Active and inactive are the calls of the source. Unless noted, no rule for the calls is given here.
# Experiments:
# [1] = test system: Wnt5a (protein binding on small-molecule microarray); test: small molecules binding Wnt5a protein – biophysical, small-molecule microarray, 635/667 nm fluorescence, primary screen (AID 1142); conditions: 635 nm fluorescence, higher = more signal;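 also: fluorescence read at 667 nm with signal to noise per printed feature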
# [2] = ATP-based viability of Huh7 replicon cells – cell-based, CellTiter-Glo luminescence, basal, 48 h, cytotoxicity control for HCV replication inhibitor project, primary screen (AID 1143); conditions: higher = more signal, called active from +8 up or from −8 down;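 also: Huh7 hepatoma cells carrying a hepatitis C replication reporter with no stimulus; test concentration not given here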
# [3] = Pseudomonas biofilm growth suppression – PAO1 strain, BacTiter-Glo luminescence, LB-PBS, primary screen (AID 1144); conditions: P. aeruginosa PAO1 biofilm, 12 h, higher = more signal
# [4] = basal CRE-LacZ reporter activity in PC12 – cell-based, unstimulated, primary screen (AID 1145); conditions: no forskolin, luminescence, 4.5 h, higher = more signal, called active from +8 up or from −8 down
# [5] = forskolin-driven CRE-LacZ activity in PC12 – cell-based, CRE-LacZ reporter, forskolin-stimulated, primary screen (AID 1146); conditions: luminescence, 4.5 h, higher = more signal, called active from +8 up or from −8 down;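 also: PC12 cells with 6xCRE LacZ reporter stimulated by forskolin 10 µM; beta-galactosidase reporter signal reflecting CREB driven transcription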
# [6] = molecular target: Streptavidin (Streptomyces avidinii) (UniProt P22629); test: compounds binding control protein streptavidin – biophysical, small-molecule microarray, 635/667 nm fluorescence, artefact control for SMM compound annotation, primary screen (AID 1147); conditions: higher = more signal;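 also: signal reflects streptavidin binding to arrayed compounds as a control protein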
# Streptavidin (Streptomyces avidinii), sequence (P22629 whole entry, looked up): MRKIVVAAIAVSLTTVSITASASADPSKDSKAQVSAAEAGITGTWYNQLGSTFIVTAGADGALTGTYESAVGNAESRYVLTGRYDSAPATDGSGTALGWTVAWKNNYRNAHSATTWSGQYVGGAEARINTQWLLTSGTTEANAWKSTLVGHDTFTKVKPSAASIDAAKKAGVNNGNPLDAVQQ
# [7] = probe aInhba binding on compound microarray – biochemical, small-molecule microarray, 635/667 nm fluorescence, primary screen (AID 1148); conditions: higher = more signal;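 also: score merges 667nm spot fluorescence with signal-to-noise for antibody binding to printed compounds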
# Torsin-1A (Homo sapiens) [8] = molecular target: Torsin-1A (Homo sapiens) (UniProt O14656); test: TOR1A wild-type binding on microarray – cell lysate, small-molecule microarray, lysate, 635/667 nm, primary screen (AID 1149); conditions: COS7 hTOR1A-WT lysate, 635 nm fluorescence, higher = more signal
# Torsin-1A (Homo sapiens), sequence (O14656 whole entry, looked up): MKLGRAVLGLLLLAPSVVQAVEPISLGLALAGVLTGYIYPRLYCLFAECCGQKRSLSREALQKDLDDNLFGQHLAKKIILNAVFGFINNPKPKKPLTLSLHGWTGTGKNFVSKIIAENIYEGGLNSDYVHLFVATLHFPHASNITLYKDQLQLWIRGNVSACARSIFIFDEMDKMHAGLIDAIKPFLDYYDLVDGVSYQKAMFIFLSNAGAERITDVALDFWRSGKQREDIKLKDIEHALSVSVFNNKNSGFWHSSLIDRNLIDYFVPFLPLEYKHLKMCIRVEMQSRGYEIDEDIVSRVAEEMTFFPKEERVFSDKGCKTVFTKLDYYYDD
# Torsin-1A (Homo sapiens) [9] = molecular target: Torsin-1A (Homo sapiens) (UniProt O14656); test: torsin A mutant lysate binding on microarrays – cell lysate, small-molecule microarray, COS7 lysate, 635/667 nm fluorescence, primary screen (AID 1150); conditions: COS7 hTOR1A mutant lysate, 635 nm fluorescence, higher = more signal;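 also: score pools 667 nm emission and signal to noise measuring lysate protein binding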
# [10] = test system: Sonic hedgehog protein (Shh); test: Sonic hedgehog microarray binding compounds – biochemical, small-molecule microarray, 635/667 nm fluorescence, primary screen (AID 1151); conditions: 635 nm fluorescence, higher = more signal;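 also: Shh protein binding to compounds spotted on small-molecule microarray slides; score combines spot fluorescence intensity with signal-to-noise across triplicate slides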
# [11] = optical density shifts of acrAB sulA E. coli – strain DRC41, OD650, 48 h, E. coli filamentation inducer project, primary screen (AID 1152); conditions: higher = more signal, called active from +8 up or from −8 down;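 also: E. coli MC1000 strain DRC41 lacking acrAB efflux pump and sulA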
# [12] = probe aLefty1 binding on compound microarray – biochemical, small-molecule microarray, 635/667 nm fluorescence, primary screen (AID 1153); conditions: higher = more signal;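 also: score merges spot fluorescence with signal-to-noise ratio from the scanned slide images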
# [13] = plasmodial surface anion channel blockers, osmotic lysis – cell-based, P. falciparum Indochina, OD700, 1 h, primary screen (AID 1154); conditions: P. falciparum Indochina infected RBC osmotic lysis, higher = more signal, called active from +8 up or from −8 down
# [14] = plasmodial surface anion channel blockers, osmotic lysis – cell-based, P. falciparum Indochina, OD700, 2 h, primary screen (AID 1155);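 also: lysis reports solute entry through the parasite surface anion channel PSAC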; conditions: P. falciparum Indochina infected erythrocytes, higher = more signal, called active from +8 up or from −8 down
# [15] = changes in parasitized red cell lysis, either direction – P. falciparum Indochina, OD700, 3 h, PSAC antagonist project, primary screen (AID 1156); conditions: P. falciparum-infected erythrocytes, osmotic lysis, higher = more signal, called active from +8 up or from −8 down
# [16] = plasmodial surface anion channel blockers, osmotic lysis – cell-based, P. falciparum Indochina, OD700, 18 h, primary screen (AID 1157); conditions: P. falciparum Indochina infected erythrocytes, osmotic lysis OD700, 18 h; higher = more signal, called active from +8 up or from −8 down
# [17] = S6 kinase pathway phospho-S6 level changes – cell-based, A549, cytoblot, luminescence, serum-stimulated, primary screen (AID 1158); conditions: 5 h, higher = more signal;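 also: serum-stimulated A549 lung adenocarcinoma cells; signal is phosphorylated S6 detected by cytoblot immunostaining with HRP secondary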
# [18] = molecular target: NADPH oxidase 2 (Homo sapiens) (UniProt P04839); test: compounds shifting NOX2 Amplex Red fluorescence – cell-based, HEK293-NOX2, PMA-stimulated, NOX inhibitor project, primary screen (AID 1159); conditions: 45 min, higher = more signal, called active from +8 up or from −8 down; also: test concentration not given here
# NADPH oxidase 2 (Homo sapiens), sequence (P04839 whole entry, looked up): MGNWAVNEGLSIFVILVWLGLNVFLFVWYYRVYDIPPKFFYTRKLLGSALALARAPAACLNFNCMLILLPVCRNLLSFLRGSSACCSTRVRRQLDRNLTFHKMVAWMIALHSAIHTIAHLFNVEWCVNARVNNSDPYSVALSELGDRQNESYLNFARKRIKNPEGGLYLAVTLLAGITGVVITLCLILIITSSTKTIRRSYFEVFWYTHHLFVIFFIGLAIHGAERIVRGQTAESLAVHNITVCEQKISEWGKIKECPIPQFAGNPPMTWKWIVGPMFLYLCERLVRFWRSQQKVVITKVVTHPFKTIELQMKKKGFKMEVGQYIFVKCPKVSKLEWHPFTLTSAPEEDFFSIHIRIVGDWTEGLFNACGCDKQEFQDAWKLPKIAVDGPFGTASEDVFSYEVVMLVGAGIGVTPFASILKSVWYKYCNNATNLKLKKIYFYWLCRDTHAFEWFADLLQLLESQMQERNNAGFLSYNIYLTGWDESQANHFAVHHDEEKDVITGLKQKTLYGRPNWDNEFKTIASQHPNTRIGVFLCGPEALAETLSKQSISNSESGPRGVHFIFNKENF
# [19] = molecular target: NADPH oxidase 4 (Homo sapiens) (UniProt Q9NPH5); test: compounds shifting NOX4 Amplex Red fluorescence – cell-based, HEK293-NOX4, tetracycline-induced, NOX inhibitor project, primary screen (AID 1160); conditions: HEK293-NOX4, Amplex Red H2O2 fluorescence, 45 min; higher = more signal, called active from +8 up or from −8 down
# NADPH oxidase 4 (Homo sapiens), sequence (Q9NPH5 whole entry, looked up): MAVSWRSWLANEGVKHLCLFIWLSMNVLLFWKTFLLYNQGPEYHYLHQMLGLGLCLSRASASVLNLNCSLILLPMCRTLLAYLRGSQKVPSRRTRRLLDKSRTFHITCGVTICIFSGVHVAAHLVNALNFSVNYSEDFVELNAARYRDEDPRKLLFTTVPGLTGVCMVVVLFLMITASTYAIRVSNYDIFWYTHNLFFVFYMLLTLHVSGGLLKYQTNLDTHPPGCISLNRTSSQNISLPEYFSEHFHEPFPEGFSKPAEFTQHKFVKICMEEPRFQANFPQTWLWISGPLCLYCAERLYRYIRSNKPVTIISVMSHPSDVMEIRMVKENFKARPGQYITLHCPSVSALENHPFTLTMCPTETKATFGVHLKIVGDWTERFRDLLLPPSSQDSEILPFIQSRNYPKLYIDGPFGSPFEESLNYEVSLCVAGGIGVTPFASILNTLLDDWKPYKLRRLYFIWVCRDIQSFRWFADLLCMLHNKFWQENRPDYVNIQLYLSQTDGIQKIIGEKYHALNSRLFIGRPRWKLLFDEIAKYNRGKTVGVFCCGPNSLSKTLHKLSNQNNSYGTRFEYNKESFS
# [20] = molecular target: NADPH oxidase 5 (Homo sapiens) (UniProt Q96PH1); test: compounds shifting NOX5 Amplex Red fluorescence – cell-based, HEK293-NOX5, NOX inhibitor project, primary screen (AID 1161); conditions: HEK293-NOX5, ionomycin, 45 min, higher = more signal
# NADPH oxidase 5 (Homo sapiens), sequence (Q96PH1 whole entry, looked up): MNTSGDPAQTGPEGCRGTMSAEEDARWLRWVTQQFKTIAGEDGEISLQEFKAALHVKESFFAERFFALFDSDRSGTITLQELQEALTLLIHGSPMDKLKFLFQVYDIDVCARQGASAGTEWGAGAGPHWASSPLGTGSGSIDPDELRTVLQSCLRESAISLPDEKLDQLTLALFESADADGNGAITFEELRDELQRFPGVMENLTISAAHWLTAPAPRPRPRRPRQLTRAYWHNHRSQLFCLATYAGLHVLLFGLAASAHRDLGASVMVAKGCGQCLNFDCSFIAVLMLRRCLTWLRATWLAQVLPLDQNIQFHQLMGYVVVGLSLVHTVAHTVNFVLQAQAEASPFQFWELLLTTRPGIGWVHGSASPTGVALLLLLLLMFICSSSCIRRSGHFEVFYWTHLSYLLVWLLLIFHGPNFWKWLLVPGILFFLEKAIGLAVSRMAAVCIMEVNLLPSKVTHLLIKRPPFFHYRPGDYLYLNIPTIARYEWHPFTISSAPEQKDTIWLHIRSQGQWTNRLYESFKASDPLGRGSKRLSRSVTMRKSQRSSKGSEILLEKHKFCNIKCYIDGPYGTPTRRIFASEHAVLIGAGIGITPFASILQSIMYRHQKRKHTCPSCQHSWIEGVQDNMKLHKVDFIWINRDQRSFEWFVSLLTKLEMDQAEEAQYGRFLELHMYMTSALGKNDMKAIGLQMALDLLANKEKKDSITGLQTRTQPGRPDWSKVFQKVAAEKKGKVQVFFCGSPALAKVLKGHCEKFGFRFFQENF
SMILES,composite z-score [1],z-score [2],z-score [3],z-score [4],z-score [5],composite z-score [6],composite z-score [7],composite z-score (Torsin-1A (Homo sapiens) [8]),composite z-score (Torsin-1A (Homo sapiens) [9]),composite z-score [10],z-score [11],composite z-score [12],z-score [13],z-score [14],z-score [15],z-score [16],z-score [17],z-score [18],z-score [19],z-score [20]
COc1cccc([C@H]2Oc3ccc(OC)cc3C(=NOC(C)CN3CCCCc4nc(C)c(C)cc43)[C@@H]2O)c1 (stereo not given in full),0.292,-1.77 (inactive),0.979 (inactive),5.7 (inactive),0.323 (inactive),-0.519,-0.024,0.242,-0.14,0.291,0.751 (inactive),-0.103,1.82 (inactive),0.59 (inactive),0.32 (inactive),0.342 (inactive),-0.887,-2.44 (inactive),-0.284 (inactive),-0.892
C[C@@H](c1ccccc1)N1C(=O)[C@H]2[C@H]3[C@H](O)[C@H](O)CC(=NOCc4ccccc4)[C@H]3CC[C@H]2C1=O,-0.0159,-0.416 (inactive),0.576 (inactive),0.0687 (inactive),0.0517 (inactive),0.587,-0.183,-0.0911,0.651,0.378,0.331 (inactive),-0.0518,31.6 (active),6.36 (inactive),0.321 (inactive),1.21 (inactive),-0.182,-1.53 (inactive),0.0357 (inactive),-3.27
CCOC(=O)CCN1C(=O)[C@H]2[C@H]3[C@H](O)[C@H](O)CC(=NOCC(C)C)[C@H]3CC[C@H]2C1=O,0.0106,0.0793 (inactive),0.256 (inactive),-0.0187 (inactive),0.357 (inactive),-0.0341,-0.159,0.47,-0.5,-0.249,0.867 (inactive),-0.0519,0.0425 (inactive),-0.153 (inactive),0.298 (inactive),0.304 (inactive),-0.0487,-0.864 (inactive),0.148 (inactive),0.444
COC(=O)CC=C[C@@H](C)[C@H](OCc1cccc(-c2ccccc2)c1)C1CCCCC1,-0.106,-0.44 (inactive),0.125 (inactive),0.68 (inactive),-0.198 (inactive),1.85,-0.176,0.439,-0.17,0.412,-0.249 (inactive),-0.289,1.56 (inactive),1.02 (inactive),0.0674 (inactive),0.367 (inactive),-0.484,-0.491 (inactive),0.228 (inactive),-0.471
CO[C@H]1COC(=O)[C@@H](C)COC(=O)[C@H](COCc2ccccc2)NC(=O)CC=C[C@H]1C,-0.171,0.27 (inactive),-1.04 (inactive),-0.567 (inactive),-0.985 (inactive),-0.807,-0.203,0.436,0.491,1.88,-1.17 (inactive),-0.0654,-0.262 (inactive),0.149 (inactive),-0.0011 (inactive),0.156 (inactive),0.503,-1.95 (inactive),0.126 (inactive),0.284
CC(C)(C)N1C(=O)[C@H]2[C@H]3[C@H](O)[C@H](O)CC(=NOCc4ccccc4)[C@H]3CC[C@H]2C1=O,0.0771,0.899 (inactive),-0.192 (inactive),0.968 (inactive),0.183 (inactive),1,0.0342,-0.65,0.155,-0.587,0.254 (inactive),0.57,4.05 (inactive),0.54 (inactive),-0.408 (inactive),0.133 (inactive),-0.371,-0.147 (inactive),0.991 (inactive),0.765
COC(=O)[C@H](C)NC(=O)CCC1CC(OC(=O)NCc2ccc3c(c2)OCO3)CC2(CCCC(COC(=O)NCC3CCCCC3)O2)O1 (stereo not given in full),0.283,-0.643 (inactive),-0.112 (inactive),0.104 (inactive),1.35 (inactive),0.543,-0.0719,0.174,0.433,1.72,-0.23 (inactive),-0.0984,0.858 (inactive),-0.53 (inactive),-0.508 (inactive),-0.167 (inactive),0.224,-0.373 (inactive),0.62 (inactive),-0.651
CCOC(=O)[C@H](Cc1ccccc1)NC(=O)CCC1CC(OC(=O)NCc2cccc3ccccc23)CC2(CCCC(COC(=O)NCc3cccc(C(F)(F)F)c3)O2)O1 (stereo not given in full),-0.0693,-0.816 (inactive),-0.641 (inactive),4.81 (inactive),-0.0734 (inactive),0.339,-0.0375,-0.347,-0.385,0.0624,0.263 (inactive),-0.0984,18.5 (active),2.83 (inactive),0.654 (inactive),0.493 (inactive),-0.283,0.402 (inactive),0.0385 (inactive),-0.162
O=C1C[C@@H](O)[C@@H](O)[C@@H]2[C@@H]3C(=O)N(C[C@@H]4CCCO4)C(=O)[C@@H]3CC[C@H]12,0.288,0.114 (inactive),0.54 (inactive),0.517 (inactive),-0.105 (inactive),0.168,-0.128,0.34,0.068,0.46,0.555 (inactive),-0.0969,0.651 (inactive),0.461 (inactive),-0.406 (inactive),0.376 (inactive),-0.0289,-0.453 (inactive),-0.111 (inactive),-0.0473
